According to PubChem BioAssay (EPA / NIEHS):
The source made the active and inactive calls. How the source made its calls: active means hit-call score of the fitted dose curve at least 0.9, where 1 is the maximum; inactive means score below 0.9.

What was measured:
[1] = read-out: TIMP metallopeptidase inhibitor 1 (TIMP1), TIMP1 (gene 7076); test: BSK_hDFCGF_TIMP1: BioMAP Diversity Plus: hDFCGF Assay for TIMP metallopeptidase inhibitor 1 (TIMP1) Biomarker Activity (AID 2283062); conditions: primary human foreskin fibroblasts; actives raise or lower the signal
Summary of the method: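 Primary human foreskin fibroblasts in the hDFCGF system were dosed with compound for 24 h, then TIMP-1 was measured by ELISA. Activity was fitted bidirectionally relative to DMSO control; parallel SRB staining assessed cytotoxicity.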

[2] = read-out: Monokine induced gamma interferon (MIG), CXCL9 (gene 4283); test: BSK_hDFCGF_MIG: BioMAP Diversity Plus: hDFCGF Assay for Monokine induced gamma interferon (MIG) Biomarker Activity (AID 2283063); conditions: primary human foreskin fibroblasts; actives raise or lower the signal
Summary of the method: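 ELISA read-out of MIG from primary human dermal fibroblasts 24 h post-dosing. Gain or loss of signal fitted bidirectionally, DMSO as baseline.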

[3] = read-out: Matrix Metallopeptidase 1 (MMP1), MMP1 (gene 4312); test: BSK_hDFCGF_MMP1: BioMAP Diversity Plus: hDFCGF Assay for Matrix Metallopeptidase 1 (MMP1) Biomarker Activity (AID 2283064); conditions: primary human foreskin fibroblasts; actives raise or lower the signal
Summary of the method: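 Primary human foreskin fibroblasts in the hDFCGF system were dosed with test chemical, and MMP1 was measured by ELISA 24 h later. Values come from bidirectional curve fitting against the DMSO baseline.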

[4] = read-out: Vascular cell adhesion molecule 1 (VCAM1), VCAM1 (gene 7412); test: BSK_hDFCGF_VCAM1: BioMAP Diversity Plus: hDFCGF Assay for Vascular cell adhesion molecule 1 (VCAM1) Biomarker Activity (AID 2283065); conditions: primary human foreskin fibroblasts; actives raise or lower the signal
Summary of the method: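 Primary human foreskin fibroblasts (hDFCGF system) were dosed with chemical and VCAM-1 was measured by ELISA 24 h later. Bidirectional curve fitting used DMSO as negative control and activity baseline.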

[5] = read-out: Plasminogen activator inhibitor-1 (PAI1), SERPINE1 (gene 5054); test: BSK_hDFCGF_PAI1: BioMAP Diversity Plus: hDFCGF Assay for Plasminogen activator inhibitor-1 (PAI1) Biomarker Activity (AID 2283066); conditions: primary human foreskin fibroblasts; actives raise or lower the signal
Summary of the method: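 Primary dermal fibroblasts (human foreskin), hDFCGF system; compound 24 h; PAI-1 by ELISA; bidirectional fit vs DMSO control.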

[6] = read-out: Intercellular Adhesion Molecule 1 (ICAM1), ICAM1 (gene 3383); test: BSK_KF3CT_ICAM1: BioMAP Diversity Plus: KF3CT Assay for Intercellular Adhesion Molecule 1 (ICAM1) Biomarker Activity (AID 2283067); conditions: primary human keratinocytes with fibroblasts; actives raise or lower the signal
Summary of the method: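 Human keratinocyte plus foreskin fibroblast primary co-culture was exposed to chemical for 24 h. ICAM-1 was then quantified by ELISA, and the data were fit bidirectionally against DMSO as the negative control and baseline.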

[7] = read-out: Interferon-gamma inducible Protein 10 (IP10), CXCL10 (gene 3627); test: BSK_KF3CT_IP10: BioMAP Diversity Plus: KF3CT Assay for Interferon-gamma inducible Protein 10 (IP10) Biomarker Activity (AID 2283068); conditions: primary human keratinocytes with fibroblasts; actives raise or lower the signal
Summary of the method: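 KF3CT co-culture (keratinocytes + foreskin fibroblasts), 24 h compound, IP-10 by ELISA; bidirectional fit vs DMSO baseline.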

[8] = BSK_KF3CT_SRB: Viability Assessment in the BioMAP Diversity Plus: KF3CT Assay (AID 2283069); conditions: primary human keratinocytes with fibroblasts;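 further: total protein by sulforhodamine B staining as a cytotoxicity measure; read 24 h after compound addition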
Summary of the method: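 Human primary keratinocyte plus foreskin fibroblast co-culture exposed to chemicals for 24 h. Total protein measured by 0.1% sulforhodamine B staining after 10% TCA fixation, read at 560 nm; bidirectional fitting versus DMSO baseline.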

[9] = read-out: Interleukin-1 alpha (IL1a), IL1A (gene 3552); test: BSK_KF3CT_IL1a: BioMAP Diversity Plus: KF3CT Assay for Interleukin-1 alpha (IL1a) Biomarker Activity (AID 2283070); conditions: primary human keratinocytes with fibroblasts; actives raise or lower the signal
Summary of the method: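 Human keratinocyte plus foreskin fibroblast primary co-culture, sampled 24 h after chemical dosing. IL-1a measured by ELISA; responses fitted bidirectionally against DMSO baseline (negative control), so gain or loss of signal both count.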

[10] = read-out: TIMP metallopeptidase inhibitor 2 (TIMP2), TIMP2 (gene 7077); test: BSK_KF3CT_TIMP2: BioMAP Diversity Plus: KF3CT Assay for TIMP metallopeptidase inhibitor 2 (TIMP2) Biomarker Activity (AID 2283071); conditions: primary human keratinocytes with fibroblasts; actives raise or lower the signal
Summary of the method: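 Cells: human keratinocytes co-cultured with foreskin fibroblasts. Treat with chemical, 24 h. Measure TIMP-2 by ELISA; fit curves bidirectionally vs DMSO baseline.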

[11] = read-out: Transforming growth factor beta 1 (TGFb1), TGFB1 (gene 7040); test: BSK_KF3CT_TGFb1: BioMAP Diversity Plus: KF3CT Assay for Transforming growth factor beta 1 (TGFb1) Biomarker Activity (AID 2283072); conditions: primary human keratinocytes with fibroblasts; actives raise or lower the signal
Summary of the method: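 Primary human skin cells (keratinocytes, foreskin fibroblasts) were co-cultured, exposed to test chemical and sampled at 24 h. TGF-b1 levels were measured by ELISA and fitted bidirectionally relative to DMSO.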

[12] = read-out: C-C motif chemokine 2 (Homo sapiens) (UniProt P13500); test: BSK_KF3CT_MCP1: BioMAP Diversity Plus: KF3CT Assay for Monocyte Chemoattractant Protein 1 (MCP1/CCL2) Biomarker Activity (AID 2283073); conditions: primary human keratinocytes with fibroblasts; actives raise or lower the signal
Summary of the method: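 Human keratinocyte plus foreskin fibroblast primary co-culture exposed to chemical for 24 h. MCP-1 levels measured by ELISA. Bidirectional curve fitting relative to DMSO negative control as baseline.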

[13] = read-out: Matrix Metallopeptidase 9 (MMP9), MMP9 (gene 4318); test: BSK_KF3CT_MMP9: BioMAP Diversity Plus: KF3CT Assay for Matrix Metallopeptidase 9 (MMP9) Biomarker Activity (AID 2283074); conditions: primary human keratinocytes with fibroblasts; actives raise or lower the signal
Summary of the method: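 Keratinocyte plus foreskin fibroblast human primary skin co-culture was dosed with chemical and MMP-9 was quantified by ELISA 24 h later. Bidirectional curve fitting used DMSO as negative control and activity baseline.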

CD40, CD40 (gene 958) = test: BSK_LPS_CD40: BioMAP Diversity Plus: LPS Assay for CD40 Biomarker Activity (AID 2283076); conditions: primary human HUVEC with PBMC; actives raise or lower the signal
Summary of the method: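 Primary human umbilical vein endothelial cells co-cultured with peripheral blood mononuclear cells, LPS-stimulated, were dosed with chemical and read 24 h later. CD40 levels were measured by ELISA and fitted bidirectionally against DMSO as negative control and baseline.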

[14] = read-out: E-selectin (Homo sapiens) (UniProt P16581); test: BSK_LPS_Eselectin: BioMAP Diversity Plus: LPS Assay for Eselectin Biomarker Activity (AID 2283077); conditions: primary human HUVEC with PBMC; actives raise or lower the signal
Summary of the method: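 Human umbilical vein endothelial cells co-cultured with peripheral blood mononuclear cells under LPS stimulation; E-selectin measured by ELISA 24 h after chemical dosing. Activity fitted bidirectionally against DMSO as negative control and baseline.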

[15] = read-out: Interleukin-8 (IL8), CXCL8 (gene 3576); test: BSK_LPS_IL8: BioMAP Diversity Plus: LPS Assay for Interleukin-8 (IL8) Biomarker Activity (AID 2283078); conditions: primary human HUVEC with PBMC; actives raise or lower the signal
Summary of the method: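 Human umbilical vein endothelial cells co-cultured with PBMC were stimulated with LPS; IL-8 levels were measured by ELISA 24 h after chemical dosing. Activity was fitted bidirectionally against DMSO as negative control and baseline.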

[16] = BSK_LPS_SRB: Viability Assessment in the BioMAP Diversity Plus: LPS Assay (AID 2283079); conditions: primary human HUVEC with PBMC;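 further: total protein by sulforhodamine B absorbance as a cytotoxicity measure; measured one day after compound addition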
Summary of the method: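 Human umbilical vein endothelial cells co-cultured with PBMC (LPS system) were dosed for 24 h. Total protein was stained with 0.1% sulforhodamine B after 10% TCA fixation, read at 560 nm, and fitted bidirectionally against DMSO baseline.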

[17] = read-out: Interleukin-1 alpha (IL1a), IL1A (gene 3552); test: BSK_LPS_IL1a: BioMAP Diversity Plus: LPS Assay for Interleukin-1 alpha (IL1a) Biomarker Activity (AID 2283080); conditions: primary human HUVEC with PBMC; actives raise or lower the signal
Summary of the method: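 Human umbilical vein endothelial cells co-cultured with peripheral blood mononuclear cells were LPS-stimulated and exposed to test chemicals for 24 h. IL-1 alpha was quantified by ELISA, with bidirectional curve fitting against DMSO as the negative control and baseline.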

[18] = read-out: Monocyte Chemoattractant Protein-1 (MCP1), CCL2 (gene 6347); test: BSK_LPS_MCP1: BioMAP Diversity Plus: LPS Assay for Monocyte Chemoattractant Protein-1 (MCP1) Biomarker Activity (AID 2283081); conditions: primary human HUVEC with PBMC; actives raise or lower the signal
Summary of the method: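 HUVEC plus PBMC co-culture (human primary cells, LPS system) exposed to test chemical for 24 h; MCP-1 measured by ELISA. Bidirectional curve fitting against DMSO baseline; parallel SRB total-protein staining flags overt cytotoxicity.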

[19] = read-out: urokinase plasminogen activator (uPA), PLAU (gene 5328); test: BSK_KF3CT_uPA: BioMAP Diversity Plus: KF3CT Assay for urokinase plasminogen activator (uPA) Biomarker Activity (AID 2283075); conditions: primary human keratinocytes with fibroblasts; actives raise or lower the signal
Summary of the method: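 Human keratinocyte plus foreskin fibroblast primary co-culture exposed to chemical for 24 h. uPA levels were quantified by ELISA, and activity was fitted bidirectionally against a DMSO negative-control baseline.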

Measured: outcome

Sequence of E-selectin (Homo sapiens) (P16581 whole entry, looked up): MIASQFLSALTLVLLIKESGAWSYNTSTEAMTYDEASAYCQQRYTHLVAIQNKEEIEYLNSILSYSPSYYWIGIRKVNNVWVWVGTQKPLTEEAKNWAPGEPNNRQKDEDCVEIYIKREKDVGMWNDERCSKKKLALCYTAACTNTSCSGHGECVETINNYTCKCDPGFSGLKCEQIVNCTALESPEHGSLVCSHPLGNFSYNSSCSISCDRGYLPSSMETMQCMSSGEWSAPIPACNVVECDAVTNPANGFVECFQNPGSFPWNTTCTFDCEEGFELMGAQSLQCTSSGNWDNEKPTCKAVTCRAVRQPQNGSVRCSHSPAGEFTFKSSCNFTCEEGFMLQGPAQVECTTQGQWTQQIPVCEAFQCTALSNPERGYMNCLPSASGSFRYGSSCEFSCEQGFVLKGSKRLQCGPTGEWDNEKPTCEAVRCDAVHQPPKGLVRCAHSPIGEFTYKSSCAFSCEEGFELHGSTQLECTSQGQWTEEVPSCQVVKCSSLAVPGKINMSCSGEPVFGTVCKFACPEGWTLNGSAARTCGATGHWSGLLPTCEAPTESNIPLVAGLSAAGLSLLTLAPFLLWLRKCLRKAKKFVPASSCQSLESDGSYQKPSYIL

CCCCCCCCCCCC(=O)OC
not listed: [19]
inactive: all other assays above

COc1ccc(C)cc1N
not listed: [16]
inactive: all other assays above

CC1(C)NC(=O)NC1=O
inactive: all assays above

CCCCN(CCCC)CCCC
inactive: all assays above

Nc1ccc(S(=O)(=O)c2ccc(N)cc2)cc1
not listed: [19]
inactive: all other assays above

Cc1cc(NC(=O)C(=O)O)cc(C)c1Oc1ccc(O)c2c1CCC2
not listed: [16]
inactive: all other assays above

CCCCCCCCCCO
inactive: all assays above
